The values that follow come from PubChem BioAssay (EPA / NIEHS).

SMILES strings stand for the structures. Records with an inconclusive call do not appear. Some compounds were tested as several samples or in several runs, with calls that do not always agree. Activity calls are given as the source filed them. How the source made its calls, unless noted: active means hit-call score of the fitted dose curve at least 0.9, where 1 is the maximum; inactive means score below 0.9.

For experiment [1], the target named is Estrogen-related receptor gamma (Homo sapiens) (UniProt P62508). The experiment is described as follows: ATG_ERRg_TRANS: Attagene TRANS-FACTORIAL HepG2 Assay for human Estrogen-Related Receptor gamma (ERRg) (AID 2282977; active means hit-call score of the fitted dose curve at least 0.9, where 1 is the maximum;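 further: hits increase reporter signal over DMSO so potencies reflect activators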). Conditions: HepG2 Attagene TRANS reporter, ERRg transactivation. Put shortly:
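Transient HepG2 transfectants, 24 h compound exposure, GAL4-UAS reporter mRNA by RT-PCR/6-FAM labelling/capillary electrophoresis; positive direction vs DMSO.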

Experiment [2] addresses Glucocorticoid receptor (Homo sapiens) (UniProt P04150). Kind of experiment: ATG_GR_TRANS: Attagene TRANS-FACTORIAL HepG2 Assay for human Glucocorticoid Receptor (GR) (AID 2282978; active means hit-call score of the fitted dose curve at least 0.9, where 1 is the maximum;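 further: activators score as hits since higher reporter transcript over DMSO is fitted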). Conditions: HepG2 Attagene TRANS GR reporter, mRNA transcription. The method in brief: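 HepG2 cells transiently transfected with GAL4-UAS reporter units and exogenous GR-Gal4 chimera, dosed 24 h. Reporter mRNA by RT-PCR, FAM labeling, HpaI digest and capillary electrophoresis; gain-of-signal fit versus DMSO.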

For experiment [3], the target named is Bile acid receptor (Homo sapiens) (UniProt Q96RI1). Kind of experiment: ATG_FXR_TRANS: Attagene TRANS-FACTORIAL HepG2 Assay for Farnesoid X Receptor (FXR) (AID 2282979; active means hit-call score of the fitted dose curve at least 0.9, where 1 is the maximum;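 further: hits raise reporter mRNA above DMSO so AC50 marks FXR activation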). To be noted: HepG2 Attagene TRANS FXR-GAL4 reporter transcription. Put shortly: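 HepG2 cells transiently transfected with reporter constructs in which a chimeric FXR-GAL4 protein drives a GAL4-UAS reporter; 24 h compound exposure. Reporter mRNA measured by RT-PCR, FAM labelling, HpaI digestion and capillary electrophoresis; gain-of-signal versus DMSO.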

Experiment [4] concerns the target Oxysterols receptor LXR-alpha (Homo sapiens) (UniProt Q13133). Kind of experiment: ATG_LXRa_TRANS: Attagene TRANS-FACTORIAL HepG2 Assay for human Liver X Receptor alpha (LXRa) (AID 2282980; active means hit-call score of the fitted dose curve at least 0.9, where 1 is the maximum). Conditions: HepG2 Attagene TRANS reporter, LXRa transactivation. Put shortly: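 HepG2 cells were transiently transfected with multiplexed reporter units driven by chimeric LXRa–GAL4 fusion proteins, then dosed for 24 h. Reporter mRNA was quantified by RT-PCR, fluorescent labelling and capillary electrophoresis; gain of signal fitted against DMSO baseline.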

For experiment [5], the target named is Oxysterols receptor LXR-beta (Homo sapiens) (UniProt P55055). Kind of experiment: ATG_LXRb_TRANS: Attagene TRANS-FACTORIAL HepG2 Assay for human Liver X Receptor beta (LXRb) (AID 2282981; active means hit-call score of the fitted dose curve at least 0.9, where 1 is the maximum). Conditions: HepG2 Attagene TRANS GAL4-LXRb reporter, mRNA. The method in brief:
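HepG2 cells transiently transfected with multiple reporter transcription units carrying chimeric NR-Gal4 proteins acting on GAL4-UAS reporters; compound exposure 24 h. Reporter mRNA quantified by RT-PCR, 6-FAM labelling, HpaI digestion and capillary electrophoresis; gain of signal versus DMSO.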

A short description of experiment [6]: ATG_M_06_TRANS: Attagene TRANS-FACTORIAL HepG2 Assay for M06 Transcription Factor (Internal Marker) (AID 2282983; active means hit-call score of the fitted dose curve at least 0.9, where 1 is the maximum). To be noted: HepG2 Attagene TRANS M06 internal marker reporter. Put shortly: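 HepG2 cells transiently transfected with multiplexed GAL4-UAS reporter transcription units; after 24 h compound exposure, reporter mRNA measured by RT-PCR, FAM-labelled primer extension, HpaI digestion and capillary electrophoresis. Gain-of-signal fitted versus DMSO baseline; background control readout.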

Experiment [7] can be described thus: ATG_M_32_TRANS: Attagene TRANS-FACTORIAL HepG2 Assay for M32 Transcription Factor (Internal Marker) (AID 2282984; active means hit-call score of the fitted dose curve at least 0.9, where 1 is the maximum). To be noted: HepG2 Attagene TRANS M32 internal marker reporter. Put shortly:
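HepG2 cells transiently transfected with multiple GAL4-UAS reporter transcription units, dosed for 24 hours; reporter mRNA quantified by RT-PCR, 6-FAM primer extension, HpaI digestion and capillary electrophoresis. Gain-of-signal fitted versus DMSO baseline; internal background-control marker.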

The target in experiment [8] is Nuclear receptor subfamily 4 group A member 2 (Homo sapiens) (UniProt P43354). The experiment is described as follows: ATG_NURR1_TRANS: Attagene TRANS-FACTORIAL HepG2 Assay for human Nuclear Receptor Related Protein 1 (NURR1) (AID 2282985; active means hit-call score of the fitted dose curve at least 0.9, where 1 is the maximum). To be noted: HepG2 Attagene TRANS reporter, mRNA readout. The method in brief: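 HepG2 cells transiently transfected with GAL4-UAS reporter units and chimeric NR-Gal4 constructs; chemical exposure 24 h. Reporter mRNA quantified by RT-PCR, fluorescent labelling and capillary electrophoresis; gain of signal fitted relative to DMSO baseline.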

Experiment [9] addresses Transcriptional activator Myb (Homo sapiens) (UniProt P10242). Kind of experiment: ATG_Myb_CIS: Attagene CIS-FACTORIAL HepG2 Assay for human Myeloblastosis (Myb) Proto-Oncogene Transcription Factor (AID 2282986). To be noted: HepG2 Attagene CIS-FACTORIAL Myb reporter transcription; actives raise or lower the signal. Put shortly:
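Transiently transfected HepG2 cells carrying a multiplexed cis-promoter reporter set report endogenous Myb activity after 24 h compound exposure. Reporter mRNA is read by RT-PCR with capillary electrophoresis of fluorescent products, fitted bidirectionally against DMSO.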

A short description of experiment [10]: ATG_NFI_CIS: Attagene CIS-FACTORIAL HepG2 Assay for human Nuclear Factor I (NFI) (AID 2282989). Conditions: HepG2 cis-regulatory reporter, NFI response element transcription; actives raise or lower the signal. The method in brief: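 Reporter transcripts were measured by RT-PCR with fluorescent primer extension and capillary electrophoresis 24 h post-treatment. HepG2 cells carried transiently transfected cis-regulated reporter constructs reporting endogenous factor activity; gain or loss fitted against DMSO baseline.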

Experiment [11] concerns the target Myc proto-oncogene protein (Homo sapiens) (UniProt P01106). Kind of experiment: ATG_Myc_CIS: Attagene CIS-FACTORIAL HepG2 Assay for human Myelocytomatosis (Myc) Proto-Oncogene Transcription Factor (AID 2282990). Conditions: HepG2, Attagene cis-reporter transcription factor activity; actives raise or lower the signal. Put shortly: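 DMSO-normalised, bidirectionally fitted reporter mRNA signal. HepG2 cells transfected with cis reporter constructs, treated 24 h; transcripts detected by RT-PCR, 6-FAM primer extension and CE.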

Experiment [12] is described as follows: ATG_NF_kB_CIS: Attagene CIS-FACTORIAL HepG2 Assay for human Nuclear Factor Kappa B (NF-kB) (AID 2282991). Conditions: HepG2 Attagene cis-factorial NF-kB reporter mRNA; actives raise or lower the signal. Put shortly: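 HepG2 cells transfected with cis-promoter-driven reporter units, so endogenous transcription factor activity is measured. Reporter mRNA quantified 24 h after dosing by RT-PCR and capillary electrophoresis, with bidirectional fitting against DMSO.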

The nature of experiment [13]: ATG_NRF2_ARE_CIS: Attagene CIS-FACTORIAL HepG2 Assay for human Nuclear Factor Erythroid 2 Related Factor 2 (NFR2) response to Antioxidant Response Elements (ARE) (AID 2282992).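 On AC50: reporter mRNA level measured by RT-PCR and capillary electrophoresis fluorescence.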 To be noted: HepG2 Attagene ARE/NRF2 reporter, transcription factor activity; actives raise or lower the signal. The method in brief:
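Transient MRTU transfection of HepG2; 24 h compound exposure; TriZol RNA, RT with oligo(dT), PCR, 6-FAM primer extension, HpaI cut, CE. Bidirectional fit vs DMSO.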

Experiment [14] is described as follows: ATG_Oct_MLP_CIS: Attagene CIS-FACTORIAL HepG2 Assay for human Octamer-Binding Transcription Factor (Oct) (AID 2282993). To be noted: HepG2 Attagene cis-factorial Oct reporter, mRNA; actives raise or lower the signal. The method in brief:
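Readout is reporter transcript level from RT-PCR with fluorescent primer extension and capillary electrophoresis, fitted in both directions against DMSO. Transfected HepG2 reporter units report endogenous factor activity after 24 h dosing.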

Experiment [15] is described as follows: BSK_3C_TissueFactor: BioMAP Diversity Plus: 3C Assay for Tissue Factor Biomarker Activity (AID 2282997). Conditions: BioMAP 3C HUVEC, tissue factor biomarker readout; actives raise or lower the signal. Put shortly:
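Primary human umbilical vein endothelial cells in the 3C system were exposed to test chemical for 24 h, then Tissue Factor measured by ELISA. Activity was fitted bidirectionally against DMSO as negative control and baseline.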

A short description of experiment [16]: BSK_3C_uPAR: BioMAP Diversity Plus: 3C Assay for Urokinase-type plasminogen activator receptor (uPAR) Biomarker Activity (AID 2282998). Conditions: BioMAP 3C HUVEC, uPAR biomarker ELISA; actives raise or lower the signal. Put shortly:
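Cell-surface uPAR on HUVEC (3C system) read by ELISA at 24 h post-treatment, with DMSO as baseline and fitting in both directions. Parallel cultures stained with SRB to flag overt cytotoxicity.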
In general terms: In an ELISA, binding on a coated surface is turned into a signal by an enzyme label.

Experiment [17] has as its target Cellular tumor antigen p53 (Homo sapiens) (UniProt P04637). Kind of experiment: ATG_p53_CIS: Attagene CIS-FACTORIAL HepG2 Assay for human p53 Transcription Factor (AID 2282994). To be noted: HepG2 p53 cis-element reporter, Attagene mRNA; actives raise or lower the signal. The method in brief:
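HepG2, transient MRTU transfection (cis promoter elements, endogenous TFs); 24 h dosing; RNA isolation, RT-PCR, 6-FAM primer extension, HpaI digest, CE fluorescence; bidirectional fit vs DMSO.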

The nature of experiment [18]: ATG_GAL4_TRANS: Attagene TRANS-FACTORIAL HepG2 Assay for GAL4 (Internal Marker) (AID 2282976; active means hit-call score of the fitted dose curve at least 0.9, where 1 is the maximum). Conditions: HepG2 Attagene TRANS GAL4 internal marker reporter. The method in brief: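 HepG2 cells transiently transfected with multiplexed GAL4-UAS reporter constructs were dosed for 24 h. Reporter mRNA was measured by RT-PCR, 6-FAM primer extension, HpaI digestion and capillary electrophoresis, and gain of signal was fitted relative to DMSO.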

For experiment [19], the target named is Hepatocyte nuclear factor 4-alpha (Homo sapiens) (UniProt P41235). The experiment is described as follows: ATG_HNF4a_TRANS: Attagene TRANS-FACTORIAL HepG2 Assay for human Hepatocyte Nuclear Factor 4 alpha (HNF4a) (AID 2282982; active means hit-call score of the fitted dose curve at least 0.9, where 1 is the maximum). Conditions: HepG2 HNF4a transactivation reporter, mRNA readout. Put shortly: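 HepG2 cells transiently transfected with multiplexed GAL4-UAS reporter units responsive to chimeric NR-GAL4 proteins; compound exposure 24 h. Reporter mRNA quantified by RT-PCR, 6-FAM labelling, HpaI digestion and capillary electrophoresis; gain of signal versus DMSO baseline.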

Experiment [20] concerns the target Nuclear respiratory factor 1 (Homo sapiens) (UniProt Q16656). Kind of experiment: ATG_NRF1_CIS: Attagene CIS-FACTORIAL HepG2 Assay for human Nuclear Respiratory Factor 1 (NRF1) Orphan Gene (AID 2282987). To be noted: HepG2 NRF1 cis-element reporter, Attagene multiplex; actives raise or lower the signal. The method in brief: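 HepG2 cells transiently transfected with multiple cis-regulated reporter units, exposed 24 h. Reporter mRNAs measured by RT-PCR, fluorescent labelling, HpaI digestion and capillary electrophoresis; bidirectional fitting against DMSO.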

Estrogen-related receptor gamma (Homo sapiens), sequence (P62508 whole entry, looked up, the tested form may be a part): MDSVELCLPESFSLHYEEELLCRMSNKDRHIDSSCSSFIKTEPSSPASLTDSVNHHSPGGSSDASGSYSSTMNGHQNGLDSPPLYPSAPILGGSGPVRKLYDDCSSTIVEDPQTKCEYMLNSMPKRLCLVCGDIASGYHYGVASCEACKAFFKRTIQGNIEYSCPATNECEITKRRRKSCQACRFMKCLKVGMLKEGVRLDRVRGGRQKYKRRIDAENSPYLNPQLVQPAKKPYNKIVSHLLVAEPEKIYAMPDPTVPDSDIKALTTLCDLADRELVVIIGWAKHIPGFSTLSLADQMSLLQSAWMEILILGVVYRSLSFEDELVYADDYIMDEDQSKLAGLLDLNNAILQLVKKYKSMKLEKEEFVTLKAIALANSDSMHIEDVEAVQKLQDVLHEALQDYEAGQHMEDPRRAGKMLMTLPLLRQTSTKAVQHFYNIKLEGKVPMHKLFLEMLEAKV
Oxysterols receptor LXR-alpha (Homo sapiens), sequence (Q13133 whole entry, looked up, the tested form may be a part): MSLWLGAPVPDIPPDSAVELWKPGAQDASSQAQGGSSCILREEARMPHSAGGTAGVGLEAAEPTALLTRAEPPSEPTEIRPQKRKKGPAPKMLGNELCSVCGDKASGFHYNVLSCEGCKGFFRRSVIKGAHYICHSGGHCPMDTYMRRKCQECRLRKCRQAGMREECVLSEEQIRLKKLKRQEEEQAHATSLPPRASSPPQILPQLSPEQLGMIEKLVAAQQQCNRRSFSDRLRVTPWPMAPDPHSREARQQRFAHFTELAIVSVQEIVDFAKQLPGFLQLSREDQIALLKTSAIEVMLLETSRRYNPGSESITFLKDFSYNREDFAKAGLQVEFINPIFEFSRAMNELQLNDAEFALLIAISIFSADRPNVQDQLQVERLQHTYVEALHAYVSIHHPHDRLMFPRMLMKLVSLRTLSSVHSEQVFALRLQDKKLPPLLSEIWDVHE
Nuclear receptor subfamily 4 group A member 2 (Homo sapiens), sequence (P43354 whole entry, looked up, the tested form may be a part): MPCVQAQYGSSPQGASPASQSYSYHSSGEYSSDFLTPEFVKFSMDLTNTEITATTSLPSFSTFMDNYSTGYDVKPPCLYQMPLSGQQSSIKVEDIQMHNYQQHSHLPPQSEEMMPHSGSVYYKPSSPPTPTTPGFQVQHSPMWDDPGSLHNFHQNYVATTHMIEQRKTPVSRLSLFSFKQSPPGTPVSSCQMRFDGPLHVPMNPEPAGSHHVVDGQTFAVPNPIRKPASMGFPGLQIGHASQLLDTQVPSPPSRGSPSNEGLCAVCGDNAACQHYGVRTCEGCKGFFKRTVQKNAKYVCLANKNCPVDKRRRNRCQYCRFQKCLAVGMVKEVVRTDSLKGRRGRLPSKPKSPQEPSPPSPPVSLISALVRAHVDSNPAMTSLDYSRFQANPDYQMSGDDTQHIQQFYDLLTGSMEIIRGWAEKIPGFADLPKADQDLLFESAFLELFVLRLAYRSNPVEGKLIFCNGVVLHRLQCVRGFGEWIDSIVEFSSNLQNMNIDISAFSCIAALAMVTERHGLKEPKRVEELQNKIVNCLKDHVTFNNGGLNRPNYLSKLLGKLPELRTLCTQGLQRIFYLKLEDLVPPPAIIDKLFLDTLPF
Oxysterols receptor LXR-beta (Homo sapiens), sequence (P55055 whole entry, looked up, the tested form may be a part): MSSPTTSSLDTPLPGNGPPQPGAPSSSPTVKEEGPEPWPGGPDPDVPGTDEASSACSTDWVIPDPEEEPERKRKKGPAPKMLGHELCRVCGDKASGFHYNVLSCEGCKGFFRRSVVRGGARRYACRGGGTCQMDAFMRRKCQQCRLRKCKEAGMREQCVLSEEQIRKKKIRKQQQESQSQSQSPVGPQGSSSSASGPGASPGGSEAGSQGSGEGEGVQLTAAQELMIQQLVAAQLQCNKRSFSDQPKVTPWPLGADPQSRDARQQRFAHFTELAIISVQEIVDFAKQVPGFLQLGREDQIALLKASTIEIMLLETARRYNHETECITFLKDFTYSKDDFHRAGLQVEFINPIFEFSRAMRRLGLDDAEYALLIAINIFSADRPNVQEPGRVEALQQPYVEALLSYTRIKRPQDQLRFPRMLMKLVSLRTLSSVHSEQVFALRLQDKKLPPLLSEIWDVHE
Hepatocyte nuclear factor 4-alpha (Homo sapiens), sequence (P41235 whole entry, looked up, the tested form may be a part): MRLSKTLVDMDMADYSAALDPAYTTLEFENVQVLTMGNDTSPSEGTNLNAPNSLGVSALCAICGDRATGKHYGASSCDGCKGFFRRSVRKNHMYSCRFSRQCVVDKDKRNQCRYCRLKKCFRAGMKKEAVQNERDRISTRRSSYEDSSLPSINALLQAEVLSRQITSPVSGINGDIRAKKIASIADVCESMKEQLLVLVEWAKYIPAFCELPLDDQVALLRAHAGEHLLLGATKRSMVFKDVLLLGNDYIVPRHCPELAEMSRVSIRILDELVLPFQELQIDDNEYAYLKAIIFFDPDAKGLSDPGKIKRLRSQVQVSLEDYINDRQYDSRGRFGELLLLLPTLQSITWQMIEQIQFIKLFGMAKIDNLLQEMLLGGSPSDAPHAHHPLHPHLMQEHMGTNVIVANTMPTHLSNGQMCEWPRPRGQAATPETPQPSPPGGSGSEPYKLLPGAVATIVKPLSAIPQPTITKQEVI
Nuclear respiratory factor 1 (Homo sapiens), sequence (Q16656 whole entry, looked up): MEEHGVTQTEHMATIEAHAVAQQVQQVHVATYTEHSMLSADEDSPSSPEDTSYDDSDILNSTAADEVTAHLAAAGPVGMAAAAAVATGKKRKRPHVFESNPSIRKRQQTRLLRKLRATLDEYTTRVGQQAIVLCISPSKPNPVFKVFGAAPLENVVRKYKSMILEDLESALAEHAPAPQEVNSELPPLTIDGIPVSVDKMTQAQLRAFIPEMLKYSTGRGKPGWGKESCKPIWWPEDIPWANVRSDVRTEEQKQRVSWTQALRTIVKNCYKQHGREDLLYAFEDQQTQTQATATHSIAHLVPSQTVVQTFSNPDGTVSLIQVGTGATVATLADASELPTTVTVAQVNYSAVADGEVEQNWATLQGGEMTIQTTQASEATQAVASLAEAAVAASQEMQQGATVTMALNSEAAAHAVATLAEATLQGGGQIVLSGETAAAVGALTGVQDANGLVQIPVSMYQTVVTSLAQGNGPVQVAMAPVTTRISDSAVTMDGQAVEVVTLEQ
Transcriptional activator Myb (Homo sapiens), sequence (P10242 whole entry, looked up): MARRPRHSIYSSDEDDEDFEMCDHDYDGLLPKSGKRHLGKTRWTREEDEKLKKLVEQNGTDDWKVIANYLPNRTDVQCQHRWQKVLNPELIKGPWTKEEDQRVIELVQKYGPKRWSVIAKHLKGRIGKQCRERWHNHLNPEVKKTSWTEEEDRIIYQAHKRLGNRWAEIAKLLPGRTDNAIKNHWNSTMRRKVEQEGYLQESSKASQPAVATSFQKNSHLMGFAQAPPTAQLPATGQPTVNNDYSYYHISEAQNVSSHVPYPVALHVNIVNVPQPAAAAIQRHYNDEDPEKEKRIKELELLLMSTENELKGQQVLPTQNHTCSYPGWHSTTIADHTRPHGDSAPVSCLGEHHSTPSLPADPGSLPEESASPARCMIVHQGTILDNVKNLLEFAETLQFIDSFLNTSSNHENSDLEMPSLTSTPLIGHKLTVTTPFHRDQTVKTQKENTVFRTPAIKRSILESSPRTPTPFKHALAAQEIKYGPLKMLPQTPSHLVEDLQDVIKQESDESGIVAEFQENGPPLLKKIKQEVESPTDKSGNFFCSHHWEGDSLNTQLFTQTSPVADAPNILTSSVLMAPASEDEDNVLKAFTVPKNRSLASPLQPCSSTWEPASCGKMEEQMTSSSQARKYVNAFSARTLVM
Myc proto-oncogene protein (Homo sapiens), sequence (P01106 whole entry, looked up): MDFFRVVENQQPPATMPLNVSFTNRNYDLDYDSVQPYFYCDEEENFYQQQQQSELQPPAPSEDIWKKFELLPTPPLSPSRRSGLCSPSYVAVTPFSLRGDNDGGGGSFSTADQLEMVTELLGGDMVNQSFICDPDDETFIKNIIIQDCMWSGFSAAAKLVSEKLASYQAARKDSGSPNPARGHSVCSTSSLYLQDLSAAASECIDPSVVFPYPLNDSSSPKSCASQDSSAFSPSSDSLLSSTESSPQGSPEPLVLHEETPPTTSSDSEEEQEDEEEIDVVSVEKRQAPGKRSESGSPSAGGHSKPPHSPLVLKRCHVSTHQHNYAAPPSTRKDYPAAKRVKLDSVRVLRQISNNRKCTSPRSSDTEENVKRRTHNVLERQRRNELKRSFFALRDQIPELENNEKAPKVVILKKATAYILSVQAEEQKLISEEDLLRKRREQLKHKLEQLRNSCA
Glucocorticoid receptor (Homo sapiens), sequence (P04150 whole entry, looked up, the tested form may be a part): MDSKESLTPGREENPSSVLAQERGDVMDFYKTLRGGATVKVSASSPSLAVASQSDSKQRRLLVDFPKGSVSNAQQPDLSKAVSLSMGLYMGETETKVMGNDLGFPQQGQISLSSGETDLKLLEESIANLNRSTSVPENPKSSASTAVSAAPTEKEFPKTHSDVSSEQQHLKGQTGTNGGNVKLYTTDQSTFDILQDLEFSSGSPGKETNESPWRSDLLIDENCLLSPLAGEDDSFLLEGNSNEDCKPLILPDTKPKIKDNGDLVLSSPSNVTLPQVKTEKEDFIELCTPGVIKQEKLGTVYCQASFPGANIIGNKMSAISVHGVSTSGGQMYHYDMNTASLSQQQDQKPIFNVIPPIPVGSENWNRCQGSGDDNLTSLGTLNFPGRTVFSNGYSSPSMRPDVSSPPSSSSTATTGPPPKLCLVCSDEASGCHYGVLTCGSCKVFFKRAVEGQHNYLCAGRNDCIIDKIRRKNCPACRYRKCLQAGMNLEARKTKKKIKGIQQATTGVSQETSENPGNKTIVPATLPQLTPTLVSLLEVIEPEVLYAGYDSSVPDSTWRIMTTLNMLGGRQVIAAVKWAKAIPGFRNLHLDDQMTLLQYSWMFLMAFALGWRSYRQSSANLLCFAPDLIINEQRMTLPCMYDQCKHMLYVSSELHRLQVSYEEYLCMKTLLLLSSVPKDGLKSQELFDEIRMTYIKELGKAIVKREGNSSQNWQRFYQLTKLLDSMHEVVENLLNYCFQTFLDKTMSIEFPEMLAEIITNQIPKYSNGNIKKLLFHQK

For `Nc1nc(N)nc(NC2CC2)n1`, the compound was called inactive in experiment [1], in experiment [2], in experiment [3], in [4], in experiment [5] and in [6]. Moreover, the compound was classed as inactive in experiment [7], in experiment [8], in [9], in experiment [10], in experiment [11] and in experiment [12]. Besides, the compound was classed as inactive in experiment [13], in [14], in [15] and in experiment [16].

What is called AC50 is the midpoint of the concentration-response curve, whichever way the signal moves. In the case of `CC(C)=CC1C(C(=O)OCN2C(=O)C3=C(CCCC3)C2=O)C1(C)C` (stereo not drawn), the compound was called inactive in experiment [1], in [2], in experiment [4], in experiment [5], in [7] and in experiment [8]. The compound was classed as inactive in experiment [10] and in experiment [11]. Further, the AC50 in [9] is 50 µM (active); in experiment [13] it was 16.2 µM (active); in [14] it was 35.4 µM (active); in experiment [15], 12.7 µM (active); in [16] it was 15.5 µM (active).

Consider `COc1cccc(C(=O)NN(C(=O)c2cc(C)cc(C)c2)C(C)(C)C)c1C`, for which the result in experiment [1], in experiment [3], in experiment [6], in [9], in [10] and in experiment [11] was inactive. Further, the result in [12], in [13], in [14], in experiment [17], in experiment [15] and in experiment [16] was inactive.

For the compound `CN(C)[C@@H]1C(=O)C(C(N)=O)=C(O)[C@@]2(O)C(=O)C3=C(O)c4c(O)cccc4[C@@](C)(O)[C@H]3[C@H](O)[C@@H]12`, the call in [18], in experiment [4], in experiment [5], in experiment [19], in [6] and in experiment [7] was inactive. For the same compound, the call in experiment [8], in experiment [9], in experiment [20], in [10], in experiment [11] and in [13] was inactive. Moreover, the call in experiment [14], in [15] and in experiment [16] was inactive. Also, the values for the AC50 in experiment [13] and in experiment [14] were 20.8 µM (active) and 13.6 µM (active), respectively.
